# Experimental data from PubChem BioAssay (NCI).
# About 83,000 compounds went through this panel and 20% of them were active in at least one assay; those are over-represented in the sample as a whole.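 A percent growth of 40 corresponds to 60% growth inhibition; 0 means no net growth; -100 means all cells died. Active threshold: below 10.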 Activity calls are given as the source filed them.
# System: SR leukemia
# Experiment: NCI-60 one-dose screen, 48 h (100 = growth as untreated, 0 = no growth, -100 = all killed)
# Settings: 10 µM unless noted
row,SMILES,growth
1,COc1ccc2c(c1)CC[C@@H]1[C@@H]2CC[C@]2(C)[C@@H](O)C(=O)C[C@@H]12,84.2% (inactive)
2,C[C@@H]1CN(c2nc3c(cc2F)c(=O)c(C(=O)O)cn3C(C)(C)C)C[C@H](C)N1,115% (inactive)
3,NS(=O)(=O)c1ccc(-n2ncc3c(NC4CCCCC4)ncnc32)cc1,63.1% (inactive)
4,CCOC(=O)C1=CCC(n2cc(C)c(=O)[nH]c2=O)O1 (stereo not given),94.8% (inactive)
5,O=CNc1ccc2c(c1)Cc1cc([N+](=O)[O-])ccc1-2,31.6% (inactive)
6,CC(=O)[C@H]1CC[C@H]2[C@@H]3C[C@H](C)C4=CC(=O)CC[C@]4(C)[C@H]3C(=O)C[C@]12C,97.5% (inactive)
7,Cc1ccc2nc(SCC(=O)Nc3ccc(-c4nc5ccccc5s4)c(Cl)c3)[nH]c2c1,97.2% (inactive)
8,Cc1ccc(C(=O)Cc2ccccc2)c(O)c1,83% (inactive)
9,ICCC(c1ccccc1)(c1ccccc1)c1ccccc1,-28.7% (active)
10,c1ccc(CN=C(NCc2ccccc2)NCc2ccccc2)cc1,77.4% (inactive)
11,Oc1ccc(/C=N/Nc2nc3ccccc3s2)c(O)c1,6.63% (active)
12,O=C(CC(C(=O)c1ccccc1)N1CCN(Cc2ccccc2)CC1)c1ccccc1 (stereo not given),57.2% (inactive)
13,CC(NC(N)=S)c1ccccc1 (stereo not given),100% (inactive)
14,C[C@]12CCC(=O)C=C1CC[C@H]1[C@@H]3C[C@@H](O)[C@](O)(C(=O)CO)[C@@]3(C)C[C@H](O)[C@@]12F,96.3% (inactive)
15,O=C(Nc1ccc2c(c1)C(=O)c1ccccc1-2)c1ccccc1,81.7% (inactive)
